# Assay results from ChEMBL document CHEMBL1961873, “Compounds: GSK PKIS; Assays: Nanosyn kinase panel” (2012).
# How the values were obtained:
# [1] = target: T1, Serine/threonine-protein kinase D2 (Homo sapiens) (UniProt Q9BZL6); conditions: at 1 µM;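 further: mean value of PRKD2 inhibition, from the GSK PKIS screening panel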
# T1 sequence (whole entry): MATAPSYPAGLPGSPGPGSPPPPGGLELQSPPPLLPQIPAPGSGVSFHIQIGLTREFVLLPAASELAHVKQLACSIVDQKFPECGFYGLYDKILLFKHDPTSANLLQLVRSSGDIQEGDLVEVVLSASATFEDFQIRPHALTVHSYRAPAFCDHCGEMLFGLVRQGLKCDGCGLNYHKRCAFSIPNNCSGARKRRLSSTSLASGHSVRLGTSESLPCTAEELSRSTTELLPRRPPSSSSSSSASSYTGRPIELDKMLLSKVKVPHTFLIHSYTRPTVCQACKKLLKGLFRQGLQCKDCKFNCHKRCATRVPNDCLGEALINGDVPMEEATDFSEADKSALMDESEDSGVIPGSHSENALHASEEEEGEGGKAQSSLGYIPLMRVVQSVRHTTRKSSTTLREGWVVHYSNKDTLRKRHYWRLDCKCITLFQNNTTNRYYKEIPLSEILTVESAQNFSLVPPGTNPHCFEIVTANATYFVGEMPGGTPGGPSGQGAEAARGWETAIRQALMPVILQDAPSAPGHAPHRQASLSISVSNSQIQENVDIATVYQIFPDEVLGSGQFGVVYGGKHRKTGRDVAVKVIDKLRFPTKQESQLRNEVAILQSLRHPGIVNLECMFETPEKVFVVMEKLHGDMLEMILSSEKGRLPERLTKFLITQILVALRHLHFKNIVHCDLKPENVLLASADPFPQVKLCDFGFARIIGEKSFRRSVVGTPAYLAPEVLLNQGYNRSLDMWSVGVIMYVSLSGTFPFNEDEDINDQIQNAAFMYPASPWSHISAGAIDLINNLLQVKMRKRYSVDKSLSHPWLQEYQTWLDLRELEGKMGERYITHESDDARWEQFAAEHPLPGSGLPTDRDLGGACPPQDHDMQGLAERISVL
# [2] = target: T2, Serine/threonine-protein kinase D3 (Homo sapiens) (UniProt O94806); conditions: at 0.1 µM
# T2 sequence (whole entry): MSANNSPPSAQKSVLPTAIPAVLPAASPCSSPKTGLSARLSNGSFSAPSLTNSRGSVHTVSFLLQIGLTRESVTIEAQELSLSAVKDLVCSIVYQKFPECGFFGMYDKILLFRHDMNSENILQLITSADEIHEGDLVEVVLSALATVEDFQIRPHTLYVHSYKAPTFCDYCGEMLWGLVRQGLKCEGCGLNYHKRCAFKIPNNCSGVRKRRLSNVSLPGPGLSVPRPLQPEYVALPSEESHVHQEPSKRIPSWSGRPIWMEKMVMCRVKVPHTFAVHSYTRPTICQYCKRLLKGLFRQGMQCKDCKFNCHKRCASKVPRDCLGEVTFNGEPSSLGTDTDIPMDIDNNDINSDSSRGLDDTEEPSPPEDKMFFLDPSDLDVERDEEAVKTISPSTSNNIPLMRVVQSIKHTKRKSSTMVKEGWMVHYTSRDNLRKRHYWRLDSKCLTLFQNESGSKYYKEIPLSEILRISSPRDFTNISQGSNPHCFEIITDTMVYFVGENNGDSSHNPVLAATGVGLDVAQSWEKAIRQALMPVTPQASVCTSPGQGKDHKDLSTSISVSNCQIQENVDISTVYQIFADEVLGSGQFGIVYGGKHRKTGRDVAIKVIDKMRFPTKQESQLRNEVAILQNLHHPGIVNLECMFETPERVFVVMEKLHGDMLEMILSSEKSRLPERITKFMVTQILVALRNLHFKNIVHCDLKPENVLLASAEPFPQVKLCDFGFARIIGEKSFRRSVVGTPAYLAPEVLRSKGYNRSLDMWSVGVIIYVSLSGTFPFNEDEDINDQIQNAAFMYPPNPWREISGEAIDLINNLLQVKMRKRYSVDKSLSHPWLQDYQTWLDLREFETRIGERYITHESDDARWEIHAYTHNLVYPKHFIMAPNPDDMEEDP
# [3] = target: T2, Serine/threonine-protein kinase D3 (Homo sapiens); conditions: at 1 µM
# [4] = target: T3, cGMP-dependent protein kinase 1 (Homo sapiens) (UniProt Q13976); conditions: at 0.1 µM
# T3 sequence (whole entry): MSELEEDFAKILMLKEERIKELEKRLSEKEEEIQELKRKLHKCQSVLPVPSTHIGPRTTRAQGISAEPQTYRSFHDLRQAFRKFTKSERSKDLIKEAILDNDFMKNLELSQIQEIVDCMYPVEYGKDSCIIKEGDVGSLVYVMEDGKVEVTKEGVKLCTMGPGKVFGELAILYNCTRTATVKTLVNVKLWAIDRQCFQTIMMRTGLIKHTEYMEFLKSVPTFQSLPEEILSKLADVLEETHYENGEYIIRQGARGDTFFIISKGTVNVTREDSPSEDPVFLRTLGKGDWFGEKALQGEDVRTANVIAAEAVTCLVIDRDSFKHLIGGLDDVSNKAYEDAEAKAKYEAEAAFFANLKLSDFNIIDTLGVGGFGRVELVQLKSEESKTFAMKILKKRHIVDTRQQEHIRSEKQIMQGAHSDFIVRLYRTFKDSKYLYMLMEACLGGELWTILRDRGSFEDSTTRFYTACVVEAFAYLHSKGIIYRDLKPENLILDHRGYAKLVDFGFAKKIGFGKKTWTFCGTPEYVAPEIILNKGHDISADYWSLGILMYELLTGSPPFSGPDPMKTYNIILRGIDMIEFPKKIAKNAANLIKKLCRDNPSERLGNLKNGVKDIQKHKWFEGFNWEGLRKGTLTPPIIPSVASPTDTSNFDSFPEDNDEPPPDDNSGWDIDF
# [5] = target: T3, cGMP-dependent protein kinase 1 (Homo sapiens); conditions: at 1 µM
# [6] = target: T4, cGMP-dependent protein kinase 2 (Homo sapiens) (UniProt Q13237); conditions: at 0.1 µM
# T4 sequence (whole entry): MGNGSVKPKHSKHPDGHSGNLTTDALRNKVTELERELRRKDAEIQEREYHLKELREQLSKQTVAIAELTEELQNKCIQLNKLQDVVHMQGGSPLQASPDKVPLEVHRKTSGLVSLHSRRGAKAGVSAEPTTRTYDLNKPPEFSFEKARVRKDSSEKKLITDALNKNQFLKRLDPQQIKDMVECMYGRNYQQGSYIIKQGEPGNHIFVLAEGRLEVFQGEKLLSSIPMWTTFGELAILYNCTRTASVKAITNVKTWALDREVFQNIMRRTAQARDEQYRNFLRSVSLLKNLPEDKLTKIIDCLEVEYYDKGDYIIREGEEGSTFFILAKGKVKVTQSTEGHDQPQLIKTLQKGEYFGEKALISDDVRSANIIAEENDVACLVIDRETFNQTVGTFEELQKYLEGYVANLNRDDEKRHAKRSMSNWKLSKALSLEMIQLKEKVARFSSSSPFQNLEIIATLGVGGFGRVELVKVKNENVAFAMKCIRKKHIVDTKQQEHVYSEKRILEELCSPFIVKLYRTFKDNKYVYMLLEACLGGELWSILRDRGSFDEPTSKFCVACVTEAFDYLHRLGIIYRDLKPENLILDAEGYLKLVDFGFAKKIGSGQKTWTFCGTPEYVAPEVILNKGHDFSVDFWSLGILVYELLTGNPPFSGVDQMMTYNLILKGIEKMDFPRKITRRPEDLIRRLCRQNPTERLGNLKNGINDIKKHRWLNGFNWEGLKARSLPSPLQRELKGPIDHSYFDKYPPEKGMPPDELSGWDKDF
# [7] = target: T4, cGMP-dependent protein kinase 2 (Homo sapiens); conditions: at 1 µM
# [8] = target: T5, cAMP-dependent protein kinase catalytic subunit PRKX (Homo sapiens) (UniProt P51817); conditions: at 0.1 µM
# T5 sequence (whole entry): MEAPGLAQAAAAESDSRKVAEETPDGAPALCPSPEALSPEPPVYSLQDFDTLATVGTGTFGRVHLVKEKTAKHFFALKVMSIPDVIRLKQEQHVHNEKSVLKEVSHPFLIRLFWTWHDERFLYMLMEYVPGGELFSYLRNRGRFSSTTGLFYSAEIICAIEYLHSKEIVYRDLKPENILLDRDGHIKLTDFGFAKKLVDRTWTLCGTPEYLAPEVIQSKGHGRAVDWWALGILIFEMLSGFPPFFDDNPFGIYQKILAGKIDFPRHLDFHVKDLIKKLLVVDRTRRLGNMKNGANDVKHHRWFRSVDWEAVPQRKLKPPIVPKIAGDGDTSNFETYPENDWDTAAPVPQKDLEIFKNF
# [9] = target: T5, cAMP-dependent protein kinase catalytic subunit PRKX (Homo sapiens); conditions: at 1 µM
# [10] = target: Rho-associated protein kinase 1 (Homo sapiens) (UniProt Q13464); conditions: at 0.1 µM;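 further: values are mean percent inhibition of ROCK1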
# Sequence of Rho-associated protein kinase 1 (Homo sapiens) (Q13464 2-1354 limits assumed): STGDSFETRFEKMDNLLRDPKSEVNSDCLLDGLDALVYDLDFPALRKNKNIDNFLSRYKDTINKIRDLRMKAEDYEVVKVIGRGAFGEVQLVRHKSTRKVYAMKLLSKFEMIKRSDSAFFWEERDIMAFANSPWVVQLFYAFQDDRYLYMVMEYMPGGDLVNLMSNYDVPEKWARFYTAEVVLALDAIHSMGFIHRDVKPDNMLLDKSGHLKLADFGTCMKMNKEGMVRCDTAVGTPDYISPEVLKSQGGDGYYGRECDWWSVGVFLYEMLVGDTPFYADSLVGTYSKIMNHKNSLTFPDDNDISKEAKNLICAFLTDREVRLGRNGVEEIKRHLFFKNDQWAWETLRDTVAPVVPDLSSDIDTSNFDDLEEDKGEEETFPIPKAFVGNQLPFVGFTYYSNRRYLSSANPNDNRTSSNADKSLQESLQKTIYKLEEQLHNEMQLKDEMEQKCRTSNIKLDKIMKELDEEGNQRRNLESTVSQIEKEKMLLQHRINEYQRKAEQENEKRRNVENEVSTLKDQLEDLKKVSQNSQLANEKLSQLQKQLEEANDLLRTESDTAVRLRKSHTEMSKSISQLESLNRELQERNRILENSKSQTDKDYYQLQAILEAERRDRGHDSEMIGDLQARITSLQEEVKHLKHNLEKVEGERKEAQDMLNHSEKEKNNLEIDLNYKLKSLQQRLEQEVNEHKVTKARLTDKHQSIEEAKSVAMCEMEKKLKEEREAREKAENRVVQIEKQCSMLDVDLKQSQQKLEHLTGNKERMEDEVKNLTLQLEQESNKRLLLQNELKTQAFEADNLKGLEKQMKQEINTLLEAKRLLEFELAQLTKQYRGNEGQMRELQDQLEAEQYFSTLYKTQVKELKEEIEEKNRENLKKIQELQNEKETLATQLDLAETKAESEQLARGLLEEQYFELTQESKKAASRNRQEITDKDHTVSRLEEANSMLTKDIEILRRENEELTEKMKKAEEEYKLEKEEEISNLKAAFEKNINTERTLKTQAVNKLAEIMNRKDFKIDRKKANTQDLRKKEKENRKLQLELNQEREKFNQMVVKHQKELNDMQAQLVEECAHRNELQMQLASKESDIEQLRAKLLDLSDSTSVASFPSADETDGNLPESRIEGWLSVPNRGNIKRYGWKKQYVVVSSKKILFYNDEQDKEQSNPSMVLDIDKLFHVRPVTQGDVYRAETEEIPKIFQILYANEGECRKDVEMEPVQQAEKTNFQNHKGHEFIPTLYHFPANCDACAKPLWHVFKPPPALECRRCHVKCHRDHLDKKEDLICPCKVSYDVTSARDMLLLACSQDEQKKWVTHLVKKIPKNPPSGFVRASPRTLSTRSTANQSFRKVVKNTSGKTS
Structure (SMILES),inhibition [1],inhibition [2],inhibition [3],inhibition [4],inhibition [5],inhibition [6],inhibition [7],inhibition [8],inhibition [9],inhibition [10]
NS(=O)(=O)c1ccc(N/N=C2\C(=O)Nc3ccc4ncccc4c32)cc1,55.7%,8.6%,51.4%,4.46%,22.6%,9.97%,46.1%,-0.15%,2.43%,7.13%
COc1cccc(-n2ncc3c(N/N=C/c4ccc(F)cc4)ncnc32)c1,3.35%,4.25%,4.06%,1.9%,4.15%,2.19%,2.67%,2.4%,4.79%,1%
Cc1cccc(Nc2ncc(-c3ccccc3)o2)c1,3.61%,2.84%,4.5%,5.35%,11.3%,6.06%,10.7%,11.3%,12%,1.64%
Fc1ccc(-c2cc(-c3c[nH]nc3-c3ccccn3)ccn2)cc1,32.4%,6.2%,20.5%,1.49%,4.77%,1.37%,2.9%,1.98%,5.03%,-0.11%
CC(C)COC(=O)c1ccc2c(c1)/C(=C/Nc1ccc(S(N)(=O)=O)cc1)C(=O)N2,62.1%,1.74%,46.3%,4.93%,14.3%,11%,54.4%,6.36%,13.5%,4.52%
O=C(O[C@H]1CN[C@H](C#Cc2cc3ncnc(Nc4ccc(Cc5ccccc5)cc4)c3s2)C1)N1CCOCC1,1.56%,1.99%,1.5%,3.46%,3.85%,4.54%,3.68%,3.27%,3.94%,2.02%
COc1ccc2c(-c3ccnc(Nc4cccc(OC(F)(F)F)c4)n3)cnn2n1,5.35%,3.53%,5.76%,2.98%,14.2%,1.96%,7.99%,2.02%,3.71%,1.01%
COc1ccc(CNC(=O)c2ccc(-c3cc(-c4nnc(C)o4)ccc3C)cc2)cc1,1.08%,0.4%,0.26%,3.61%,3.68%,2.93%,4.96%,3.88%,6.21%,2.49%
CCOc1ccc2c(-c3ccnc(Nc4cccc(C(F)(F)F)c4)n3)cnn2n1,1.84%,3.02%,3.58%,0.52%,1.15%,0.91%,0.29%,0.1%,-0.76%,-1.15%
Cc1ccc(O)cc1Nc1ccnc2cc(-c3ccccn3)ccc12,34.9%,5.74%,18.9%,3.58%,1.99%,1.7%,3.8%,1.87%,-2.49%,0.91%
O=S(=O)(CCNCc1ccc(-c2ccc3ncnc(Nc4ccc(OCc5cccc(F)c5)c(Cl)c4)c3c2)o1)c1ccccc1,4.53%,5.12%,5.2%,4.89%,3.93%,3.34%,3.34%,2.74%,2.77%,2.37%
COc1cccc(-c2c[nH]c3c(N/N=C/c4ccncc4)ncnc23)c1,5.96%,1.85%,5.38%,2.91%,4.69%,1.71%,8.58%,1.13%,-0.16%,1.94%
CCCN1CCC(c2ccc(Nc3nc(Nc4cc(F)ccc4C(N)=O)c4cc[nH]c4n3)c(OC)c2)CC1,75.7%,13.6%,65.9%,9.75%,46.5%,8.54%,47%,1.4%,4.23%,17.2%
c1cc(-c2cnn3nc(N4CCOCC4)ccc23)nc(NC2CC2)n1,52.4%,5.91%,49.9%,2.98%,6.68%,2.25%,11.9%,1.09%,-0.73%,1.67%
COC(=O)Nc1nc2ccc(S(=O)(=O)c3ccc(NC(=O)Nc4cc(C(F)(F)F)ccc4F)cc3)cc2[nH]1,5.37%,3.18%,5.1%,2.21%,3.86%,2.34%,2.48%,0.54%,-0.36%,0.44%
c1ccc(COc2ccc(Nc3ncnc4ccc(-c5ccco5)cc34)cc2)cc1,2.58%,1.12%,1.43%,-0.44%,0.71%,0.02%,1.35%,2.22%,0.89%,0.21%
COC(=O)c1sc(-n2cnc3cc(OC)c(OC)cc32)cc1OCc1ccccc1C(F)(F)F,5.96%,4.17%,5.73%,2.01%,4.24%,1.58%,3.35%,-0.14%,0.19%,0.1%
